Source: the supplement of paper PMC3334620
In all, about 33,000 sequences were measured (“E-score (-0.5 to 0.5)”: median about -0.017, highest 2% from about 0.3 on). The sample holds the highest values, similar sequences and a random draw of the others, so the mix is not that of the screen.

target: T1, Sut1 (UniProt P53032); assay: PBM E-score (8-mer binding enrichment) (E-score (-0.5 to 0.5)); higher = stronger / more preferred TF binding; conditions: protein concentration: 200 nM; construct: GST-full length
T1 sequence: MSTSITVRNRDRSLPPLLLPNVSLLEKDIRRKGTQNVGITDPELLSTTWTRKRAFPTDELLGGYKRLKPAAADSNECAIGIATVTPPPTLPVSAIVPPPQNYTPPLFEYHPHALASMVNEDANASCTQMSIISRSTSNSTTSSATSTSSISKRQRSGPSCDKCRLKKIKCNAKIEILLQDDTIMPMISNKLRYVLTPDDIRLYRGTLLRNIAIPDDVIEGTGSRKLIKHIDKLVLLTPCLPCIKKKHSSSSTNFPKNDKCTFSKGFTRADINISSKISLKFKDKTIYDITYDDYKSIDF
Procedure: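 Universal 'all 10-mer' protein binding microarrays (Agilent AMADID 015681) probed with GST-tagged S. cerevisiae TFs (full-length or DBD) made by in vitro transcription/translation (PURExpress), about 100-200 nM. Bound TF was detected with fluorescent anti-GST. Each ungapped 8-mer (which stands for itself and its reverse complement) is scored by the PBM enrichment score (E-score), a modified Wilcoxon-Mann-Whitney statistic from -0.5 to +0.5, computed with the Universal PBM Analysis Suite. Scale: above 0.35 generally sequence-specific binding.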

Row | Sequence | PBM E-score
1 | AATCTCCG | 0.454
2 | AGACTCCT | -0.142
3 | ACTTGCCT | -0.0394
4 | ATAGGTCA | 0.0286
5 | GATATATA | 0.247
6 | TACACGGA | 0.335
7 | CATCTAAA | 0.0229
8 | GTCCACTA | -0.0452
9 | GGAACTCA | -0.0534
10 | ATCGGAGC | 0.358
11 | CAATATCA | 0.188
12 | ACCTTCGC | -0.0159
13 | ACCGAGAA | 0.229
14 | GAATATGC | 0.0981
15 | CGCTGCGA | -0.153
16 | ATGTAATA | 0.307
17 | AACCGGTC | 0.0286
18 | GCCGAGCC | -0.0648
19 | TTCGGAAA | 0.252
20 | ATCCGTTC | 0.147
21 | CGGAGTGA | 0.451
22 | ATCCGGAT | 0.257
23 | GATAAAAA | 0.263
24 | CAATATGA | 0.181
25 | AATCTGGT | 0.047

Row | Sequence | PBM E-score
26 | AAGCCTGA | -0.208
27 | GATTCCCA | -0.188
28 | CAAACTCG | -0.013
29 | AACGGACA | 0.24
30 | ACTCGGTG | -0.0621
31 | GACTCGGC | -0.033
32 | ACGGAGGC | -0.0143
33 | CGACATCA | 0.143
34 | CAAACTCA | 0.0357
35 | GACCCGTC | -0.239
36 | AGGCAGGC | -0.208
37 | ATCGGACG | 0.0416
38 | GCTCAAGA | -0.148
39 | AGGCGACC | -0.207
40 | GCTTCGAC | -0.218
41 | ACTTGGTC | 0.183
42 | CTATTAAA | 0.0826
43 | GAAACTCA | 0.0707
44 | CCTCCGCA | -0.205
45 | CATGTATA | 0.0763
46 | ATCCGGTC | -0.00108
47 | GAACAGAC | 0.0707
48 | AAAGGGTA | -0.054
49 | AAAAATAA | 0.326
50 | TCCGGTAA | 0.384

Row | Sequence | PBM E-score
51 | CCCGGAGC | 0.406
52 | CGATTTAA | 0.242
53 | AAGGGATG | -0.0899
54 | CGAAGTCA | -0.081
55 | AGAAATTC | 0.126
56 | ATTCCGCG | 0.18
57 | GAATATAA | 0.153
58 | GTTAATAA | 0.319
59 | GTATAAAA | 0.317
60 | AAAACTCG | 0.199
61 | AGCCAGCG | -0.249
62 | CCTTAGGA | -0.0422
63 | CGGCTCAG | -0.117
64 | AAGGCCAG | -0.00339
65 | CAATCTAG | -0.0129
66 | ATCGATCA | 0.0202
67 | AAACTATT | 0.24
68 | CTCCGGAA | 0.442
69 | AAGTCCGC | 0.486
70 | ACCCAACG | -0.0276
71 | TGCTTCAA | 0.0485
72 | CAGTACGA | -0.0772
73 | CTCCGTGC | 0.321
74 | CGGAAATA | 0.337
75 | ATGACGTA | 0.0909

Row | Sequence | PBM E-score
76 | GCGACTCC | 0.119
77 | AGCGGACG | -0.118
78 | AGACTCCG | 0.47
79 | AGACTTAA | -0.137
80 | AAAAAACA | 0.313
81 | ATCTCCGC | 0.399
82 | GGCCGGCC | -0.0421
83 | CTCGTTCA | -0.205
84 | ATAATTAT | 0.39
85 | CTCCGAGA | 0.459
86 | CTAACTAG | 0.302
87 | CGGCCCAA | -0.116
88 | AGGGCCCG | -0.184
89 | CCAACCAG | -0.187
90 | CGTTCGTA | 0.15
91 | CTTCTCTC | -0.0216
92 | CCTAAAGA | 0.0405
93 | CGGATAAA | 0.341
94 | CATACCTC | -0.0271
95 | ACTCCGGC | 0.489
96 | AAAATTAG | 0.155
97 | AAGCCATC | 0.0153
98 | GCCGTCCA | 0.00979
99 | GCCGGAGA | 0.316
100 | AATATTAG | 0.192

Row | Sequence | PBM E-score
101 | CAACCGGG | -0.129
102 | CTCCTAAG | -0.111
103 | GATATACA | 0.194
104 | CAGTTGGG | -0.207
105 | AGCAGTAA | 0.0389
106 | GATAAATC | 0.26
107 | CAGTCCGA | 0.411
108 | AGAACCTG | -0.0844
109 | CGAGAATC | 0.0357
110 | CATCCGAA | 0.151
111 | AGTCTCCG | 0.316
112 | CGCTCGGA | 0.29
113 | GCTTAAGA | 0.00411
114 | TAATTAGA | 0.218
115 | TCGGAGCA | 0.3
116 | ACCAACAT | 0.0524
117 | CTTATATC | 0.222
118 | CGAGTTAC | 0.0146
119 | AGCTATAG | -0.136
120 | GCTTCGCA | -0.197
121 | ATTAAATC | 0.191
122 | ACTGGATC | -0.0162
123 | ACTCCTAT | 0.0886
124 | TCTGATAA | -0.0508
125 | AGATGGTA | 0.0768

Row | Sequence | PBM E-score
126 | ATCTCGGA | 0.368
127 | AAGAAATA | 0.177
128 | CGAGAGCC | -0.161
129 | CAAACTAA | 0.276
130 | GTGGGGAA | 0.0142
131 | GTAAACGA | -0.0179
132 | ATTTTGTA | 0.318
133 | CCCCGTAA | 0.0974
134 | AGGGGTAT | -0.217
135 | ACGGAAGA | 0.147
136 | CCCCGAAC | 0.0945
137 | ACAGACAA | 0.294
138 | AGTTAATA | 0.331
139 | CCCAACGC | -0.103
140 | CCTAGCCC | -0.128
141 | CAATCGGA | 0.286
142 | CCCGATTC | 0.0897
143 | CGGAATTA | 0.349
144 | GGTCCGTA | 0.253
145 | GTCCGGCA | 0.317
146 | AACTTAAG | 0.132
147 | CGACCGGA | 0.191
148 | CAGCTCCA | -0.0491
149 | GAAACTTA | 0.307
150 | CCCGGTCC | -0.0342

Row | Sequence | PBM E-score
151 | GTCCGTCA | 0.253
152 | CCTCGGTA | -0.0533
153 | CAGGTTGC | -0.135
154 | TACTTACA | 0.115
155 | CAAACTCC | 0.356
156 | AGTTCGGA | 0.352
157 | ATTAAATG | 0.243
158 | GGCTCCGA | 0.338
159 | ACGGACAC | 0.0824
160 | ACTTGAAC | 0.157
161 | GGGAGACC | -0.235
162 | CGGCCACC | -0.0332
163 | ACTTCTCA | -0.033
164 | GCTTCGGA | 0.324
165 | CAGTTGCA | -0.0927
166 | GACACGGA | 0.296
167 | AACTTCTA | 0.131
168 | AGCTCAAG | -0.092
169 | CCCAAACA | 0.00961
170 | AAAAGTCA | 0.15
171 | GACTTCGC | 0.0243
172 | GGGACATA | -0.0931
173 | GCAATTGC | -0.0673
174 | TACTCGCA | 0.0383
175 | GGCGGAGA | 0.23
